1 sequence from PMC7862700, “An all-to-all approach to the identification of sequence-specific readers for epigenetic DNA modifications on cytosine” can be followed below.

Test in all cases: DAPPL (digital affinity profiling via proximity ligation, sequencing); 10 mM Tris-HCl pH 7.5, 50 mM NaCl, 1 mM DTT, 4% glycerol, room temperature, 30 min; GST-TFs on glutathione beads, 16-mer random dsDNA library, 0.1% formaldehyde crosslink after washing; high values mean tight binding
One experiment concerns the target T1, FLI1 (Homo sapiens, UniProt Q01543 1-452).
T1 sequence: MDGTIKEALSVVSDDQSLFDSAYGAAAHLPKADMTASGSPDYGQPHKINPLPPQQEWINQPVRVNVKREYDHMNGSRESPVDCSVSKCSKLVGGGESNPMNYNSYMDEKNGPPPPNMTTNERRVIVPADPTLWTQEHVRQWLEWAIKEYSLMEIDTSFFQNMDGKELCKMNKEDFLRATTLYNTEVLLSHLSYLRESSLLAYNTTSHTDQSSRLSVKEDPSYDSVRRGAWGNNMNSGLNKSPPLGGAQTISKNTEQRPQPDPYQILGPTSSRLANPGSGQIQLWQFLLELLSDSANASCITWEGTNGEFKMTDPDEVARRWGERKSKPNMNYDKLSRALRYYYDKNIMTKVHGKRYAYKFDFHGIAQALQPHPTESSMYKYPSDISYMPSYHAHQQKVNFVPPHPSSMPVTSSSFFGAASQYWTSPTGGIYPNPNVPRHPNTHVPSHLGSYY
The note with it: protein: recombinant; tags: N-terminal GST; dsDNA, one strand shown. The procedure, abridged:
(§1)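 The binding signal reported is, for every hexamer, its read frequency for a factor over its read frequency for the tag-only sample. Reads came from pools of yeast-expressed, GST-fused human transcription factors on glutathione beads, barcoded with DNA and mixed with that sample, which were incubated with 200 nmole of a random double-stranded 16-mer DNA library in Tris/NaCl/DTT/glycerol buffer at room temperature for 30 min. After washing, the pools were crosslinked with 0.1% formaldehyde, proximity-ligated with BsaI/T4 ligase for 1 h at 37 °C, PCR-amplified and sequenced on an Illumina NextSeq500.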

For a further experiment, the target named is T2, ELK1 (Homo sapiens, UniProt P19419 1-428).
T2 sequence: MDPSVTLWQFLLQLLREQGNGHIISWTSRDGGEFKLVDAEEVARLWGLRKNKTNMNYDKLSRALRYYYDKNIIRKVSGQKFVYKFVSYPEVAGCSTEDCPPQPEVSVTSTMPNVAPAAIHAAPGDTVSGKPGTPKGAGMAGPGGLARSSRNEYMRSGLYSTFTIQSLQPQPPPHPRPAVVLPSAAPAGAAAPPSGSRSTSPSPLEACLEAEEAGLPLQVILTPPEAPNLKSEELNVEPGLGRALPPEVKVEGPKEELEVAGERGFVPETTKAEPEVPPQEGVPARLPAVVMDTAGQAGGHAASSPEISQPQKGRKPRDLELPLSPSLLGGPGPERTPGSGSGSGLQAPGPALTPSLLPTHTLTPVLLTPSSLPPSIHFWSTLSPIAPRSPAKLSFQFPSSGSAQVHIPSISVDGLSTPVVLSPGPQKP
To be noted: protein: recombinant; tags: N-terminal GST; dsDNA, one strand shown. The method in brief: as §1

In a further experiment the target is T3, GABPA (Homo sapiens, UniProt Q06546 1-454).
T3 sequence: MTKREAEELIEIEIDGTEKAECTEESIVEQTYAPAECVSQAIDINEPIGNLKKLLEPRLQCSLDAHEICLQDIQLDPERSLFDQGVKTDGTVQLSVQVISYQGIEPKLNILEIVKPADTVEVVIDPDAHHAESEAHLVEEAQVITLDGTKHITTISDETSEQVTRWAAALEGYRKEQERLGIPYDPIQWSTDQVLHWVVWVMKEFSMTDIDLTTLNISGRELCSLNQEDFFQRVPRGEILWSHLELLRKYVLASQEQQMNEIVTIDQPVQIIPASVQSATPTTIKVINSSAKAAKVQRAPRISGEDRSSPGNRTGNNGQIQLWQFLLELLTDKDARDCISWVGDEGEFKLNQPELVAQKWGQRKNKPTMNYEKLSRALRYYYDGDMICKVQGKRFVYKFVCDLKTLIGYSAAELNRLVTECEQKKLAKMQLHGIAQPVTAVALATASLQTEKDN
To be noted: protein: recombinant; tags: N-terminal GST; dsDNA, one strand shown. The procedure, abridged: as §1

For another experiment, the target named is T4, ERG (Homo sapiens, UniProt P11308 1-479).
T4 sequence: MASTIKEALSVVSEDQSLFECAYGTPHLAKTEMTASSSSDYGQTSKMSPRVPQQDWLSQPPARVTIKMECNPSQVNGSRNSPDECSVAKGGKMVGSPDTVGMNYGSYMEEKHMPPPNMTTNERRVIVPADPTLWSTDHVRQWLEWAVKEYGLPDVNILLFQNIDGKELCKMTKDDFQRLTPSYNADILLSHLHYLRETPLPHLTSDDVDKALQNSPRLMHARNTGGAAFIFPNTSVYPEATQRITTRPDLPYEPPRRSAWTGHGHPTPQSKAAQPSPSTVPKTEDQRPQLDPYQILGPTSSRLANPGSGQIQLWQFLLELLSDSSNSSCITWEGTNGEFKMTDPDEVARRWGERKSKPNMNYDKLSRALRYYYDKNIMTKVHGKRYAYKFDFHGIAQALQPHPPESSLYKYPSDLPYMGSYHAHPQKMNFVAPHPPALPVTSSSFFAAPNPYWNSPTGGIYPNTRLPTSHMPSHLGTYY
The note with it: protein: recombinant; tags: N-terminal GST; dsDNA, one strand shown. The method in brief: as §1

A further experiment addresses ELF1 (Homo sapiens, UniProt P32519 1-619). To be noted: protein: recombinant; tags: N-terminal GST; dsDNA, one strand shown. The procedure, abridged: as §1
The target of the next experiment is T5, EHF (Homo sapiens, UniProt Q9NZC4 1-300).
T5 sequence: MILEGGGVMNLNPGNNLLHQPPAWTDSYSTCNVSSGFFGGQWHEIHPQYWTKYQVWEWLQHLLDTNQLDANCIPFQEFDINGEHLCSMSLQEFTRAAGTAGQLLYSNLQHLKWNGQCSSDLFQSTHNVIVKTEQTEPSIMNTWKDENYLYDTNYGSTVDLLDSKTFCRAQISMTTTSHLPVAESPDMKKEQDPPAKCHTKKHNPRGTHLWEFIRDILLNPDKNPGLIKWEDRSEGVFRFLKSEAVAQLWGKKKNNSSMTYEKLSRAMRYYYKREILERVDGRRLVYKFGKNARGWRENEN
The note with it: protein: recombinant; tags: N-terminal GST; dsDNA, one strand shown. The method in brief: as §1

Another experiment has as its target SPI1 (Homo sapiens, UniProt P17947 1-270). To be noted: protein: recombinant; tags: N-terminal GST; dsDNA, one strand shown. The procedure, abridged: as §1
Another experiment deals with SPIB (Homo sapiens, UniProt Q01892 1-262). To be noted: protein: recombinant; tags: N-terminal GST; dsDNA, one strand shown. The procedure, abridged:
as §1

The target of another experiment is T6, ELK3 (Homo sapiens, UniProt P41970 1-407).
T6 sequence: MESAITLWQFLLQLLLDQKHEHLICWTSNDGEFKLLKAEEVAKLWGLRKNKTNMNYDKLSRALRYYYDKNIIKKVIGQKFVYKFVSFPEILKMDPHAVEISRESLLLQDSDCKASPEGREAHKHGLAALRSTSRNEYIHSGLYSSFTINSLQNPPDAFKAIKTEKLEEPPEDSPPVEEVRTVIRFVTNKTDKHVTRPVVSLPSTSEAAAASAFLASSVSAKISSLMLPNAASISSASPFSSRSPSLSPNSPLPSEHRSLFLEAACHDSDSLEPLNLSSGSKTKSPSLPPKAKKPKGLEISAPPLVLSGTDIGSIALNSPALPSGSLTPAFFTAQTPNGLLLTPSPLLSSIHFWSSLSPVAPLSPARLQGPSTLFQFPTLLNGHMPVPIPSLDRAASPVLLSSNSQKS
The note with it: protein: recombinant; tags: N-terminal GST; dsDNA, one strand shown. The method in brief: as §1

Another experiment deals with T7, FEV (Homo sapiens, UniProt Q99581 1-238).
T7 sequence: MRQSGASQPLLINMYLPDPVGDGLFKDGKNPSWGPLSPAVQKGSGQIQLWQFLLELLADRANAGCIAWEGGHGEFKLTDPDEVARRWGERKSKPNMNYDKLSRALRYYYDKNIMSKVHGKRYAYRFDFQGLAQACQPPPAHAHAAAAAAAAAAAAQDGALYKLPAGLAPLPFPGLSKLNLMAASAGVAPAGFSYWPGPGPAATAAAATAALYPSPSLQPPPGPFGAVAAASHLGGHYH
To be noted: protein: recombinant; tags: N-terminal GST; dsDNA, one strand shown. The procedure, abridged:
as §1

A further experiment deals with ETV5 (Homo sapiens, UniProt P41161 1-510). The note with it: protein: recombinant; tags: N-terminal GST; dsDNA, one strand shown. The method in brief: as §1
Sequence of ETV5 (P41161 whole entry): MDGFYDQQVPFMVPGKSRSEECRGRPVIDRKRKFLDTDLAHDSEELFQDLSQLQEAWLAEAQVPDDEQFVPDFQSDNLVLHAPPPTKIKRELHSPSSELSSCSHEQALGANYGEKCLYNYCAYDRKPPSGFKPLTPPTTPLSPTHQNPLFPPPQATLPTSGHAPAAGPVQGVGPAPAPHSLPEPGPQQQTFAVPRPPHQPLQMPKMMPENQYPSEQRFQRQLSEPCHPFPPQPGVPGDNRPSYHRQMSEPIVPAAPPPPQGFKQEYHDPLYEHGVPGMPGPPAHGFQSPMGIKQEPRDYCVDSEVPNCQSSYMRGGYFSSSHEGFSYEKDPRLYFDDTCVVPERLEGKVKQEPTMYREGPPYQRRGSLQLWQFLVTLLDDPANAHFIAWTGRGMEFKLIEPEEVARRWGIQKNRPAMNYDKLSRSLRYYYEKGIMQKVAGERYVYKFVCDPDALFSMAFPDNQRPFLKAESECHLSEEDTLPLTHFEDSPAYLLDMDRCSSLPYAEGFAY
In a further experiment the target is HSF1 (Homo sapiens, UniProt Q00613 1-529). The note with it: protein: recombinant; tags: N-terminal GST; chain copies: 3; dsDNA, one strand shown. The method in brief: as §1
Sequence of HSF1 (Q00613 whole entry): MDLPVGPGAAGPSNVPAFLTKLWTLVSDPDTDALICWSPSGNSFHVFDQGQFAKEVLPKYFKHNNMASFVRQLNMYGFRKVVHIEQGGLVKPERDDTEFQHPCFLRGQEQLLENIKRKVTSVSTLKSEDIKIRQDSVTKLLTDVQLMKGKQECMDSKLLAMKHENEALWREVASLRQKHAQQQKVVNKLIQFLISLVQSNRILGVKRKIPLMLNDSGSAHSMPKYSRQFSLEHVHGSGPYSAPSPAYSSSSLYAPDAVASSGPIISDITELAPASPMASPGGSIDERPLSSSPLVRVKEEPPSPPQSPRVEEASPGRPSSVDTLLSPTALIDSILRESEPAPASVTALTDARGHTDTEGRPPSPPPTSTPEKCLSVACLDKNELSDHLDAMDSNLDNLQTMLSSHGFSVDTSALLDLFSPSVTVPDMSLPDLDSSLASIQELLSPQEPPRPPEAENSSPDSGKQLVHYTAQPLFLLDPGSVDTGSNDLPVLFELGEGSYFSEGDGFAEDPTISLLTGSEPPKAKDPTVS
Another experiment has as its target T8, SPIC (Homo sapiens, UniProt Q8N5J4 1-248).
T8 sequence: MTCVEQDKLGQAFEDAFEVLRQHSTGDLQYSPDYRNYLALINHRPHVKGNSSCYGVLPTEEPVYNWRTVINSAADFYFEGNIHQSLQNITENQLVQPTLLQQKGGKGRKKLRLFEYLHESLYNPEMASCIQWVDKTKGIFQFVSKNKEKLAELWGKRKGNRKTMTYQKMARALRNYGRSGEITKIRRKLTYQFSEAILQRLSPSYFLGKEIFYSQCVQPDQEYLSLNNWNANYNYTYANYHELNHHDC
To be noted: protein: recombinant; tags: N-terminal GST; dsDNA, one strand shown. The method in brief: as §1

A further experiment addresses ELF4 (Homo sapiens, UniProt Q99607 1-663). To be noted: protein: recombinant; tags: N-terminal GST; dsDNA, one strand shown. The procedure, abridged:
as §1

In the next experiment the target is T9, ELK4 (Homo sapiens, UniProt P28324-2 1-405).
T9 sequence: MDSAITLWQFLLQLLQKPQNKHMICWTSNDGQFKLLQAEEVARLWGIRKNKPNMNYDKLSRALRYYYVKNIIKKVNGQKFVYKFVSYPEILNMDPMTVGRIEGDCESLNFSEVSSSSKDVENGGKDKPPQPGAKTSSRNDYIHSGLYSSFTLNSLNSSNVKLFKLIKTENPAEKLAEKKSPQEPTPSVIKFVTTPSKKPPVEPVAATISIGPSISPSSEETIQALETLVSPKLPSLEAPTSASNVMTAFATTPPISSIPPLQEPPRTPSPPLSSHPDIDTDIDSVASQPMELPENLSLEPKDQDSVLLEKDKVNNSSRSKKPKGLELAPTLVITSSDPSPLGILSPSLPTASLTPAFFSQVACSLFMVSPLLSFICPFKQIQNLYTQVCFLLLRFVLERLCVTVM
The note with it: protein: recombinant; tags: N-terminal GST; dsDNA, one strand shown. The method in brief: as §1

The next experiment concerns the target T10, ETV2 (Homo sapiens, UniProt O00321 1-342).
T10 sequence: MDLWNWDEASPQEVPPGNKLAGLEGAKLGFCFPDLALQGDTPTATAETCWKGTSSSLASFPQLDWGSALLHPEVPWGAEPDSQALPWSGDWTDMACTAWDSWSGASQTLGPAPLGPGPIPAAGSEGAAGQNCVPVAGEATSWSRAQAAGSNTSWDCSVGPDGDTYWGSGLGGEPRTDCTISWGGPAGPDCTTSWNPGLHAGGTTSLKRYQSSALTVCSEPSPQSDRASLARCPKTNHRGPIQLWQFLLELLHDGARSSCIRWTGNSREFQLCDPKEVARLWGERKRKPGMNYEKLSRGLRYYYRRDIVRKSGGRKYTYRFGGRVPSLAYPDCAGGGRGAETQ
To be noted: protein: recombinant; tags: N-terminal GST; dsDNA, one strand shown. The method in brief:
as §1

A further experiment deals with T11, ELF3 (Homo sapiens, UniProt P78545 1-371).
T11 sequence: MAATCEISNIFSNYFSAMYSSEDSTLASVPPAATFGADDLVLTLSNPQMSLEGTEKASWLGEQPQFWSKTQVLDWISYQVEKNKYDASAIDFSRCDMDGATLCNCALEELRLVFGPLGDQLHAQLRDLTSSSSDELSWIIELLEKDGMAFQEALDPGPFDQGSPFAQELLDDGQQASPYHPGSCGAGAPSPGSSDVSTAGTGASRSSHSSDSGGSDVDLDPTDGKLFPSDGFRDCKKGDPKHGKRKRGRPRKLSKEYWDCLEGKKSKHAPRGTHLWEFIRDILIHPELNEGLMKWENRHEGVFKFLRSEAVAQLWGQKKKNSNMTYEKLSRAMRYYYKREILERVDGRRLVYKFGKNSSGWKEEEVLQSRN
To be noted: protein: recombinant; tags: N-terminal GST; dsDNA, one strand shown. The method in brief:
as §1

The next experiment addresses CRX (Homo sapiens, UniProt O43186 1-299). To be noted: protein: recombinant; tags: N-terminal GST; dsDNA, one strand shown. The method in brief:
as §1

In the next experiment the target is ETV1 (Homo sapiens, UniProt P50549 1-477). To be noted: protein: recombinant; tags: N-terminal GST; dsDNA, one strand shown. The procedure, abridged:
as §1

Sequence of CRX (O43186 whole entry): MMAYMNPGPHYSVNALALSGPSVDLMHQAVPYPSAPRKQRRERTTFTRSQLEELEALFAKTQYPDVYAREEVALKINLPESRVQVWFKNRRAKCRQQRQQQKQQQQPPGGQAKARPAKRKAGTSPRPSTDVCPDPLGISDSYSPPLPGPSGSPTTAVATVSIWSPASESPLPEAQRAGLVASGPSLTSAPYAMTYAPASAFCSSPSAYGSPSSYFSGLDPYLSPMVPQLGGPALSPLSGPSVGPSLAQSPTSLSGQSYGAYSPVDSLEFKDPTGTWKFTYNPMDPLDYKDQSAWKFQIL
Sequence of ETV1 (P50549 whole entry): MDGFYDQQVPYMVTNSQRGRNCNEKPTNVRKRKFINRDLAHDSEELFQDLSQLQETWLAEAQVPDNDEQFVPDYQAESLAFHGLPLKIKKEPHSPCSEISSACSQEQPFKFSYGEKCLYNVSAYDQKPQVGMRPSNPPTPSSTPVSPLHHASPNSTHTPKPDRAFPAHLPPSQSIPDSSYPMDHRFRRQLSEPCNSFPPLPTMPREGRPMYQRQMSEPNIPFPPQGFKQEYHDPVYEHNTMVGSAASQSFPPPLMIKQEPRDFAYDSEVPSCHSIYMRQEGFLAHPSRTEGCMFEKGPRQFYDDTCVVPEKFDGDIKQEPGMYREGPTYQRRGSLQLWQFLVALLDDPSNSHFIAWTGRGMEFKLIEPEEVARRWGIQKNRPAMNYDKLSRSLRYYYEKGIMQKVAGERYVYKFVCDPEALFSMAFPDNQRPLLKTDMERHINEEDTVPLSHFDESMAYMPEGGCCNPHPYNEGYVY
Sequence of ELF4 (Q99607 whole entry): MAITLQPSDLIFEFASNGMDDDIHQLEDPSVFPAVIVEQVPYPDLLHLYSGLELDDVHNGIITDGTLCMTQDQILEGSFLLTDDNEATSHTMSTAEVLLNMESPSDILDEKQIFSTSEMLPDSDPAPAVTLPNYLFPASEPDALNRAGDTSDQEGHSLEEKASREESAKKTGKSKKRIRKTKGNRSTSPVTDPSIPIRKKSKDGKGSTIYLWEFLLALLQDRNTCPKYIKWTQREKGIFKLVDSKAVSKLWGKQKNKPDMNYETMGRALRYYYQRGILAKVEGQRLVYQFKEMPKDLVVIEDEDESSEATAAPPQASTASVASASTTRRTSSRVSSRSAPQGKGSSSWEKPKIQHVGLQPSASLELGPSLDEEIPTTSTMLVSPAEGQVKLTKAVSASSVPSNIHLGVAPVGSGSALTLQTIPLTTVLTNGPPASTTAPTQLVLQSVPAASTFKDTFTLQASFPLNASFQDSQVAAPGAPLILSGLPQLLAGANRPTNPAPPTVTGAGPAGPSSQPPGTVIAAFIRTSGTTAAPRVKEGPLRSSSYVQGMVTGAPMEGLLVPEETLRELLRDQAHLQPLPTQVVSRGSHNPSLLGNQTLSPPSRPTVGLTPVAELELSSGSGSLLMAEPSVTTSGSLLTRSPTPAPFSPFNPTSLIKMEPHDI
Sequence of SPIB (Q01892 whole entry): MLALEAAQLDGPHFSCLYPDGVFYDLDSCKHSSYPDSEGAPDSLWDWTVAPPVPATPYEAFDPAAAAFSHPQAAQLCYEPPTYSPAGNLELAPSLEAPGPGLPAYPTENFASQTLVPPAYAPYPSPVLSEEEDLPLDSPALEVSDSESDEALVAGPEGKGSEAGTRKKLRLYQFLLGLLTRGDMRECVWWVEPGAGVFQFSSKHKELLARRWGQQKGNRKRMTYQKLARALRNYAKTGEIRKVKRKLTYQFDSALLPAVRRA
Sequence of ELF1 (P32519 whole entry): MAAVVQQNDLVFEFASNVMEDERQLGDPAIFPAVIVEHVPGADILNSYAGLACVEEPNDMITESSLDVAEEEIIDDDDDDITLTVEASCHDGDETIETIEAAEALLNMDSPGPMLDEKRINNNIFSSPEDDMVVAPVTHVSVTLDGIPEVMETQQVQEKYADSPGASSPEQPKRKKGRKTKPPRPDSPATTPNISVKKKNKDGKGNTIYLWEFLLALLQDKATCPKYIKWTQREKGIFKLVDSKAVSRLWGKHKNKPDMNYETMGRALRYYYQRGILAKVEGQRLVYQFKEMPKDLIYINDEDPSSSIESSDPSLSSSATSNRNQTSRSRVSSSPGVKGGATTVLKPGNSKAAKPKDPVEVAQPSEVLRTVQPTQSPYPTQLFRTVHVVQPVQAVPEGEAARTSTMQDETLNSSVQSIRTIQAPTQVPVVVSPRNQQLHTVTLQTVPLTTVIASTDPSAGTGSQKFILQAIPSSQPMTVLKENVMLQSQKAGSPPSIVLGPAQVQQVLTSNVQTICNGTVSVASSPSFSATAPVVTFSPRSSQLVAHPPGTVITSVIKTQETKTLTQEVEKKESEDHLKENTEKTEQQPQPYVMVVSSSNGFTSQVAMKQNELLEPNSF

Turning to CTACCC, the binding signal with FLI1 is 1.27 fold enrichment (6-mer frequency, TF over GST control); with ELK1 it was 1.32 fold enrichment (6-mer frequency, TF over GST control); in the experiment with GABPA, 1.4 fold enrichment (6-mer frequency, TF over GST control); with ERG, 1.36 fold enrichment (6-mer frequency, TF over GST control); in the experiment with ELF1 it was 1.33 fold enrichment (6-mer frequency, TF over GST control); with EHF, 1.27 fold enrichment (6-mer frequency, TF over GST control). Also, the binding signal was 1.31 fold enrichment (6-mer frequency, TF over GST control) with SPI1; 1.34 fold enrichment (6-mer frequency, TF over GST control) with SPIB; 1.31 fold enrichment (6-mer frequency, TF over GST control) with ELK3; 1.26 fold enrichment (6-mer frequency, TF over GST control) with FEV; 1.28 fold enrichment (6-mer frequency, TF over GST control) with ETV5; 1.04 fold enrichment (6-mer frequency, TF over GST control) in the experiment with HSF1. Moreover, the binding signal with SPIC was 1.47 fold enrichment (6-mer frequency, TF over GST control); with ELF4, 1.36 fold enrichment (6-mer frequency, TF over GST control); in the experiment with ELK4, 1.23 fold enrichment (6-mer frequency, TF over GST control); with ETV2, 1.29 fold enrichment (6-mer frequency, TF over GST control); with ELF3 it was 1.3 fold enrichment (6-mer frequency, TF over GST control); with CRX it was 1.08 fold enrichment (6-mer frequency, TF over GST control). Also, the binding signal with ETV1 was 1.26 fold enrichment (6-mer frequency, TF over GST control).
